# Laboratory results published in PubChem BioAssay (EPA / NIEHS).
# Calls of active or inactive are those of the source. The calls were made as follows: active = hit-call score of the fitted dose curve at least 0.9, where 1 is the maximum; inactive = score below 0.9.
# Tests used:
# Conditions in all cases: mRNA level, 48 h; actives raise or lower the signal
# [1] = read-out: Apoptosis regulator Bcl-2 (Homo sapiens) (UniProt P10415); assay: LTEA_HepaRG_BCL2: Life Technologies and Expression Analysis (LTEA) Assay for Bcl-2 gene using HepaRG (AID 2283475);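 also: BCL2 transcript by TaqMan qRT-PCR normalised to ACTB GAPDH and POLR2A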
# How it was run: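 Each chemical was tested in duplicate on HepaRG cultures held in serum-free induction medium for 48 h, highest concentration 100 uM with half-log dilutions. Transcript levels came from multiplexed qRT-PCR, normalised to housekeeping genes; activity was scored in either direction relative to DMSO.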
# [2] = read-out: Bcl-2 (BID) gene, BID (gene 637); assay: LTEA_HepaRG_BID: Life Technologies and Expression Analysis (LTEA) Assay for Bcl-2 (BID) gene using HepaRG (AID 2283476)
# How it was run: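 Assay used HepaRG hepatic cells treated 48 h in serum-free medium with half-log dilutions from 100 uM. Endpoint: BID mRNA, qRT-PCR, normalized to ACTB/GAPDH/POLR2A.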
# [3] = read-out: Caspase-3 (Homo sapiens) (UniProt P42574); assay: LTEA_HepaRG_CASP3: Life Technologies and Expression Analysis (LTEA) Assay for cysteine-aspartic acid protease (CASP3) using HepaRG (AID 2283477)
# How it was run: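 Transcript-level assay: CASP3 mRNA in human HepaRG after 48 h treatment, eight half-log concentrations from 100 uM in 0.5% DMSO, quantified by qRT-PCR.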
# [4] = read-out: Cytochrome P450 (CYP24A1), CYP24A1 (gene 1591); assay: LTEA_HepaRG_CYP24A1: Life Technologies and Expression Analysis (LTEA) Assay for Cytochrome P450 (CYP24A1) using HepaRG (AID 2283478)
# How it was run: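 Gene expression of CYP24A1 by TaqMan qRT-PCR in HepaRG after 48 h treatment, highest concentration 100 uM; activity fitted in both directions relative to DMSO vehicle.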
# [5] = read-out: Cytochrome P450 (CYP1A2), CYP1A2 (gene 1544); assay: LTEA_HepaRG_CYP1A2: Life Technologies and Expression Analysis (LTEA) Assay for Cytochrome P450 (CYP1A2) using HepaRG (AID 2283479);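 as to AC50: TaqMan qRT-PCR transcript level normalized to ACTB GAPDH and POLR2A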
# How it was run: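 In duplicate wells, HepaRG cultures maintained in 0.5% DMSO were treated 48 h across an 8-point, half-log series topping at 100 uM; phenobarbital (1 mM) served as induction control. Expression was read by qRT-PCR.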
# [6] = read-out: cysteine-aspartic acid protease (CASP8), CASP8 (gene 841); assay: LTEA_HepaRG_CASP8: Life Technologies and Expression Analysis (LTEA) Assay for cysteine-aspartic acid protease (CASP8) using HepaRG (AID 2283480)
# How it was run: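 Concentration-response in duplicate up to 100 uM (half-log steps, 0.5% DMSO) on differentiated HepaRG cultures for 48 h. Expression change of CASP8 mRNA is determined by TaqMan qRT-PCR with housekeeping-gene normalization.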
# [7] = read-out: Cytochrome P450 (CYP2B6), CYP2B6 (gene 1555); assay: LTEA_HepaRG_CYP2B6: Life Technologies and Expression Analysis (LTEA) Assay for Cytochrome P450 (CYP2B6) using HepaRG (AID 2283481)
# How it was run: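 Human HepaRG, 48 h dosing, 0.5% DMSO vehicle, top dose 100 uM. CYP2B6 transcript by qRT-PCR, housekeeping-normalized, bidirectional curve fit.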
# [8] = read-out: Cytochrome P450 2C19 (Homo sapiens) (UniProt P33261); assay: LTEA_HepaRG_CYP2C19: Life Technologies and Expression Analysis (LTEA) Assay for CYP2C19 using HepaRG (AID 2283482)
# How it was run: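 Endpoint: CYP2C19 mRNA change, bidirectional fit vs 0.5% DMSO. Cells: HepaRG, 48 h exposure, eight-point series topping at 100 uM. Quantitation: qRT-PCR normalized to ACTB, GAPDH, POLR2A.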
# [9] = read-out: CYP2C8 (gene 1558); assay: LTEA_HepaRG_CYP2C8: Life Technologies and Expression Analysis (LTEA) Assay for CYP2C8 using HepaRG (AID 2283483)
# How it was run: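 This is a transcriptional endpoint in HepaRG cultures: 48 h exposure, highest concentration 100 uM. CYP2C8 mRNA is quantified by TaqMan qRT-PCR.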
# [10] = read-out: CYP2C9 (gene 1559); assay: LTEA_HepaRG_CYP2C9: Life Technologies and Expression Analysis (LTEA) Assay for CYP2C9 using HepaRG (AID 2283484)
# How it was run: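 Eight-point concentration-response (highest 100 uM, half-log dilutions) in HepaRG cells for 48 h; CYP2C9 expression by qRT-PCR normalized to ACTB, GAPDH, POLR2A. Bidirectional fit, DMSO baseline.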
# Chain of Cytochrome P450 2C19 (Homo sapiens) (P33261 whole entry, looked up): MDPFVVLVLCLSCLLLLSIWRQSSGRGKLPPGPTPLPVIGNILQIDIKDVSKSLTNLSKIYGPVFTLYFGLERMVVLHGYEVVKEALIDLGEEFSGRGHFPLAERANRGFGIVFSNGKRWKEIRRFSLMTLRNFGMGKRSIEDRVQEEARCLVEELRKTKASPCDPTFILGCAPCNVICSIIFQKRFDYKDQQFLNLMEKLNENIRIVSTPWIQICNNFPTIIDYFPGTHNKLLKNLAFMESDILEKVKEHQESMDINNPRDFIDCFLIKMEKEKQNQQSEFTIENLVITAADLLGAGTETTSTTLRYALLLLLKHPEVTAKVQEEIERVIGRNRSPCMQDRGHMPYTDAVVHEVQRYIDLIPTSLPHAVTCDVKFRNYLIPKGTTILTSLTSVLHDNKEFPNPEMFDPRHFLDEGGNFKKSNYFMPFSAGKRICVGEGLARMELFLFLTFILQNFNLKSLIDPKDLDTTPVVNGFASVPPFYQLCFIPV
# Chain of Apoptosis regulator Bcl-2 (Homo sapiens) (P10415 whole entry, looked up): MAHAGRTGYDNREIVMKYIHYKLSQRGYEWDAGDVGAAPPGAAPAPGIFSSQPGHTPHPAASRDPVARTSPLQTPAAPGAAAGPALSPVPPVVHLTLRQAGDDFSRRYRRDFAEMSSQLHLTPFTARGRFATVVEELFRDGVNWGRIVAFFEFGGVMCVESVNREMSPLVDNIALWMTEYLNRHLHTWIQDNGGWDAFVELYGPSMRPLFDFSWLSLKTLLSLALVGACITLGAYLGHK
# Chain of Caspase-3 (Homo sapiens) (P42574 whole entry, looked up): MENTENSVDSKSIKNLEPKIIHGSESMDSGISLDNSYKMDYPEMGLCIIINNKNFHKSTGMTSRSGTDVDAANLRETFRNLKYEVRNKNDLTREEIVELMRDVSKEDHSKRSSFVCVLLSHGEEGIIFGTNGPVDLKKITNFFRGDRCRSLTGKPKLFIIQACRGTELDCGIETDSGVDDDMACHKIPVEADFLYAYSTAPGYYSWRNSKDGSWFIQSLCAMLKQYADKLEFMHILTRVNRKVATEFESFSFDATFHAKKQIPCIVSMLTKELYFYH
SMILES,AC50 [1],outcome [2],outcome [3],outcome [4],outcome [5],outcome [6],AC50 [7],AC50 [8],AC50 [9],AC50 [10],outcome [1],outcome [7],outcome [8],outcome [9],outcome [10],AC50 [2],AC50 [3],AC50 [5],AC50 [6]
CCCCCCCCCCCC[N+](C)(C)C,84.4 µM (active),inactive,inactive,inactive,inactive,inactive,92.4 µM (active),93.6 µM (active),78.4 µM (active),91.4 µM (active),–,–,–,–,–,–,–,–,–
O=C=NCCCCCCN=C=O,–,inactive,inactive,inactive,inactive,inactive,–,–,–,–,inactive,inactive,inactive,inactive,inactive,–,–,–,–
CC(C)(C)c1csc(-c2cc3cc(OCc4ccccc4CC(=O)O)ccc3o2)n1,–,–,–,inactive,inactive,inactive,23.3 µM (active),33.5 µM (active),25.5 µM (active),12.5 µM (active),inactive,–,–,–,–,75.7 µM (active),77.7 µM (active),–,–
O=C1c2ccccc2C(=O)N1CCc1noc(-c2ccc(CN3CCCCCC3)s2)n1,–,inactive,inactive,inactive,–,inactive,27.9 µM (active),–,–,–,inactive,–,inactive,inactive,inactive,–,–,6.97 µM (active),–
O=C(O)Cc1cc(I)c(Oc2ccc(O)c(I)c2)c(I)c1,84 µM (active),–,inactive,inactive,–,inactive,93.8 µM (active),93.1 µM (active),–,79.5 µM (active),–,–,–,inactive,–,–,–,2.37 µM (active),–
O=c1c(-c2ccc(O)cc2)coc2cc(O)cc(O)c12,–,inactive,inactive,inactive,inactive,inactive,–,–,–,–,inactive,inactive,inactive,inactive,inactive,–,–,–,–
C[C@]12CC[C@@H]3c4ccc(O)cc4CC[C@H]3[C@@H]1CC[C@H]2O,–,inactive,inactive,inactive,inactive,inactive,1.19 µM (active),3.77 µM (active),1.46 µM (active),–,inactive,–,–,–,inactive,–,–,–,–
Cc1ccc2oc(CN(Cc3ccccc3)C(=O)Nc3c(F)cc(F)cc3F)c(-c3ccc(Cl)cc3)c2c1,44.2 µM (active),inactive,inactive,inactive,–,inactive,77 µM (active),–,–,12.4 µM (active),–,–,inactive,inactive,–,–,–,–,–
O=c1ccc2ccccc2o1,–,inactive,inactive,inactive,inactive,inactive,40.3 µM (active),–,–,–,inactive,–,inactive,inactive,inactive,–,–,–,–
O=C(O)c1ccccc1C(=O)OCc1ccccc1,–,inactive,inactive,inactive,inactive,inactive,–,–,–,–,inactive,inactive,inactive,inactive,inactive,–,–,–,–
O=C(Nc1ccc(Cl)cc1)Nc1ccc(Cl)c(Cl)c1,11.9 µM (active),inactive,–,inactive,–,inactive,19.2 µM (active),22.6 µM (active),87.1 µM (active),16.9 µM (active),–,–,–,–,–,–,13.3 µM (active),11.8 µM (active),–
O=c1[nH]sc2ccccc12,–,inactive,inactive,inactive,–,inactive,–,–,–,–,inactive,inactive,inactive,inactive,inactive,–,–,80.3 µM (active),–
CN1C(=O)N(c2ccccc2Br)Cc2cnc(Nc3ccc4c(c3)OCC(CO)O4)nc21 (stereo not given),89.1 µM (active),–,–,–,–,–,74.3 µM (active),35.4 µM (active),–,32.7 µM (active),–,–,–,inactive,–,70.7 µM (active),66.4 µM (active),90.9 µM (active),85.8 µM (active)
Oc1ccc2ccccc2c1,–,inactive,inactive,inactive,–,inactive,–,–,–,–,inactive,inactive,inactive,inactive,inactive,–,–,78.1 µM (active),–
CN(C[C@@H](CC[N+]12CCC(C3CCCCC3)(CC1)CC2)c1ccc(Cl)c(Cl)c1)C(=O)c1cc(C(F)(F)F)cc(C(F)(F)F)c1,–,inactive,inactive,inactive,–,inactive,18 µM (active),29.9 µM (active),25.4 µM (active),12.9 µM (active),inactive,–,–,–,–,–,–,11.5 µM (active),–
CC(C)(C)c1cc(/C=C2\SC(N)=NC2=O)cc(C(C)(C)C)c1O,21.1 µM (active),–,–,inactive,inactive,–,93.7 µM (active),26.3 µM (active),–,12.2 µM (active),–,–,–,inactive,–,15.8 µM (active),15.8 µM (active),–,27.8 µM (active)
CCCCCCCCOc1ccc(C(=O)c2ccccc2)c(O)c1,–,inactive,inactive,inactive,–,inactive,50 µM (active),–,–,–,inactive,–,inactive,inactive,inactive,–,–,50 µM (active),–
CCCCCc1ccc(N)cc1,–,inactive,inactive,inactive,–,inactive,18.8 µM (active),–,18.7 µM (active),–,inactive,–,inactive,–,inactive,–,–,30.3 µM (active),–

SMILES,AC50 [1],outcome [2],outcome [3],outcome [4],outcome [5],outcome [6],AC50 [7],AC50 [8],AC50 [9],AC50 [10],outcome [1],outcome [7],outcome [8],outcome [9],outcome [10],AC50 [2],AC50 [3],AC50 [5],AC50 [6]
CCN(Cc1cccc(S(=O)(=O)O)c1)c1ccc(C(=C2C=CC(=[N+](CC)Cc3cccc(S(=O)(=O)O)c3)C=C2)c2ccccc2S(=O)(=O)[O-])cc1,–,inactive,inactive,inactive,inactive,inactive,–,–,–,–,inactive,inactive,inactive,inactive,inactive,–,–,–,–
COc1cccc([C@H](O)C2CCN(CCc3ccc(F)cc3)CC2)c1OC,–,inactive,inactive,inactive,–,inactive,13.9 µM (active),50 µM (active),–,–,inactive,–,–,inactive,inactive,–,–,58.9 µM (active),–
CO[C@H]1/C=C/O[C@@]2(C)Oc3c(C)c(O)c4c(O)c(c(/C=N/N5CCN(C)CC5)c(O)c4c3C2=O)NC(=O)/C(C)=C\C=C\[C@H](C)[C@H](O)[C@@H](C)[C@@H](O)[C@@H](C)[C@H](OC(C)=O)[C@@H]1C,–,inactive,inactive,inactive,–,inactive,0.359 µM (active),0.427 µM (active),0.232 µM (active),–,inactive,–,–,–,–,–,–,0.563 µM (active),–
CCCC(=O)OCCC(C)C,–,inactive,inactive,inactive,–,inactive,–,–,–,–,inactive,inactive,inactive,inactive,inactive,–,–,50 µM (active),–
CC1=CC(=O)/C(=C(/C)O)C(=O)O1,–,inactive,inactive,inactive,inactive,inactive,–,–,–,–,inactive,inactive,inactive,inactive,inactive,–,–,–,–
O=CCCCC=O,–,inactive,inactive,inactive,inactive,inactive,–,–,–,–,inactive,inactive,inactive,inactive,inactive,–,–,–,–
CC(O)CC(C)(C)O (stereo not given),–,inactive,inactive,inactive,inactive,inactive,–,–,–,–,inactive,inactive,inactive,inactive,inactive,–,–,–,–
CC1(C)NC(=O)N(c2ccc([N+](=O)[O-])c(C(F)(F)F)c2)C1=O,78.9 µM (active),inactive,inactive,inactive,–,inactive,81.4 µM (active),12.4 µM (active),85.5 µM (active),83.6 µM (active),–,–,–,–,–,–,–,85.5 µM (active),–
O=C(O)Cn1c(=O)n(Cc2ccc(Br)cc2F)c(=O)c2ccc(Cl)cc21,–,inactive,inactive,inactive,inactive,inactive,32.7 µM (active),13 µM (active),17 µM (active),–,inactive,–,–,–,inactive,–,–,–,–
CCCCCCCCCC(=O)O,–,inactive,inactive,inactive,inactive,inactive,–,–,–,–,inactive,inactive,inactive,inactive,inactive,–,–,–,–
C[C@]12CC[C@@H]3c4ccc(O)cc4CC[C@H]3[C@@H]1CCC2=O,–,inactive,inactive,–,–,inactive,–,–,–,–,inactive,–,–,–,–,–,–,–,–
Cc1ncc(CO)c(CO)c1O,–,inactive,inactive,inactive,inactive,inactive,–,–,–,–,inactive,inactive,inactive,inactive,inactive,–,–,–,–
Cc1oc2c(NC(=O)c3c(Cl)cccc3Cl)cccc2c1C(C)(C)O,55.3 µM (active),inactive,inactive,inactive,–,inactive,32.8 µM (active),33.5 µM (active),35.8 µM (active),33.8 µM (active),–,–,–,–,–,–,–,12.7 µM (active),–
COc1cc(C(=O)NC2CCN(C)CC2)ccc1Nc1ncc2c(n1)N(C1CCCC1)CC(F)(F)C(=O)N2C,–,–,–,inactive,–,–,0.151 µM (active),4.65 µM (active),–,3.9 µM (active),inactive,–,–,inactive,–,4.65 µM (active),11.1 µM (active),4.65 µM (active),16.2 µM (active)
CCCCOC(=O)CC(CC(=O)OCCCC)(OC(C)=O)C(=O)OCCCC,–,inactive,inactive,inactive,inactive,inactive,–,–,–,–,inactive,inactive,inactive,inactive,inactive,–,–,–,–
CN(C)C(=O)C1(N2CCCCC2)CCN(CC[C@@]2(c3ccc(Cl)c(Cl)c3)CN(C(=O)c3ccccc3)CCO2)CC1,22.6 µM (active),inactive,inactive,inactive,–,inactive,27.8 µM (active),23.9 µM (active),28 µM (active),21.9 µM (active),–,–,–,–,–,–,–,24.2 µM (active),–
Clc1cc(Cl)c2c(c1)N=C1CCCCCN1C2,–,inactive,inactive,inactive,–,inactive,6.27 µM (active),–,6.18 µM (active),–,inactive,–,inactive,–,inactive,–,–,2.21 µM (active),–
CCN(CC)C(=O)c1cc(S(=O)(=O)Cc2ccccc2)c(N2CCC(c3ccccc3)CC2)cc1N(CC)CCN(C)C,–,inactive,–,inactive,–,–,5.04 µM (active),4.25 µM (active),4.92 µM (active),5.05 µM (active),inactive,–,–,–,–,–,30.6 µM (active),6.01 µM (active),30.8 µM (active)
